# Data published in PubChem BioAssay (NCI).
# Compounds without any hit were thinned out: in the full panel of roughly 83,000, 20% have a hit.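 Note: values are percent growth. 100 is the growth of untreated cells, values between 100 and 0 indicate rising inhibition; between -100 and 0 indicates cell death.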 A number with no mark means an inactive call. Active and inactive are the calls of the source. Rule for the calls: active = growth percent below 10; inactive = the rest.
# Tests used:
# Test in all cases: NCI-60 one-dose screen, 48 h (100 = growth as untreated, 0 = no growth, -100 = all killed)
# Details in all cases: 10 µM unless noted
# HCT-15 colon = system: HCT-15 colon
# HT29 colon = system: HT29 colon
# SNB-75 CNS = system: SNB-75 CNS
# SNB-19 CNS = system: SNB-19 CNS
# U251 CNS = system: U251 CNS
# SK-MEL-5 melanoma = system: SK-MEL-5 melanoma
# UACC-62 melanoma = system: UACC-62 melanoma
# LOX IMVI melanoma = system: LOX IMVI melanoma
# SK-MEL-28 melanoma = system: SK-MEL-28 melanoma
# EKVX NSCLC = system: EKVX NSCLC
# SN12C renal = system: SN12C renal
# UO-31 renal = system: UO-31 renal
# TK-10 renal = system: TK-10 renal
# ACHN renal = system: ACHN renal
# CAKI-1 renal = system: CAKI-1 renal
# A498 renal = system: A498 renal
# MOLT-4 leukemia = system: MOLT-4 leukemia
# SK-MEL-2 melanoma = system: SK-MEL-2 melanoma
# CCRF-CEM leukemia = system: CCRF-CEM leukemia
SMILES,growth (HCT-15 colon),growth (HT29 colon),growth (SNB-75 CNS),growth (SNB-19 CNS),growth (U251 CNS),growth (SK-MEL-5 melanoma),growth (UACC-62 melanoma),growth (LOX IMVI melanoma),growth (SK-MEL-28 melanoma),growth (EKVX NSCLC),growth (SN12C renal),growth (UO-31 renal),growth (TK-10 renal),growth (ACHN renal),growth (CAKI-1 renal),growth (A498 renal),growth (MOLT-4 leukemia),growth (SK-MEL-2 melanoma),growth (CCRF-CEM leukemia)
C=CCSSc1ncnc2c1ncn2C1OC(CO)C(O)C1O (stereo not given),47.9%,28.6%,39.7%,88.1%,80%,61.1%,18.4%,8.74% (active),109%,91.9%,76.2%,36.5%,26%,25.3%,-2.6% (active),43.3%,13.2%,,
CCOC(=O)c1sc2nc(-c3cccc(O)c3)nc(N3CCOCC3)c2c1C,43.7%,98.2%,21.1%,69.2%,58.5%,52.7%,71.8%,57.3%,63.7%,,50.7%,25.4%,79.1%,58.3%,,97.8%,29.1%,78.9%,42.2%
COc1ccc(C(=O)COc2cccc(/C=C3\CSc4ccccc4C3=O)c2)cc1,-54.1% (active),-88.2% (active),91.6%,63.6%,-86.7% (active),-75.8% (active),-72% (active),-100% (active),-62.3% (active),70.7%,,18%,-5.8% (active),-35.8% (active),-47.9% (active),85.4%,-65.7% (active),-30.9% (active),-62.2% (active)
COc1cc(-c2ccc3c(c2)NC(=O)/C3=C\c2ccc[nH]2)ccc1O,14.1%,18.9%,47.2%,34.8%,15.4%,-27.5% (active),32.2%,-8.36% (active),37.5%,,27.5%,14.5%,35.7%,11.6%,11.2%,64%,10.3%,31.4%,12.3%
COc1ccc(-n2nc(C)c3c(Nc4ccc(NC(=O)Nc5cc(C(F)(F)F)ccc5F)cc4)ncnc32)cc1,8.66% (active),1.92% (active),25.8%,34.8%,12.9%,46%,19.6%,-90.5% (active),48.6%,,44.9%,16%,47.5%,25.3%,4.88% (active),56.5%,39.3%,25%,38.4%
COc1ccc(C(=O)/C=C/c2cccnc2Nc2cc(OC)c(OC)c(OC)c2)cc1,18.1%,15.1%,21.2%,36.3%,13%,43%,50%,-26% (active),71.5%,61.9%,8.5% (active),,44.9%,16.4%,,,2.59% (active),47.4%,-16.5% (active)
C(=N/Nc1ncc(-c2cc3cc(-c4ccccc4)ccc3o2)s1)/c1cccs1,99.2%,99.6%,100%,99.3%,99.5%,96.8%,90.7%,98.7%,96.1%,94.9%,,84.8%,97.5%,97.9%,103%,32.5%,96.5%,99.7%,97.5%
O=C(Nc1cccc2[nH]c(C(F)(F)F)nc12)c1ccc(-n2cnnn2)cc1,99.1%,111%,100%,94%,94.4%,87.2%,34.3%,102%,120%,,108%,75.9%,108%,,95.4%,83.1%,32.4%,,28.6%
C=CCSSC1N=CNc2nc[nH]c21 (stereo not given),52.7%,50.1%,46.9%,89.1%,70.2%,60.7%,16.8%,7.74% (active),114%,93.8%,72.9%,35.7%,29.5%,42.6%,9.26% (active),50.1%,34.9%,,
FC(F)(F)c1nc2c(NCc3ccc(-c4ccccc4)cc3)cccc2[nH]1,68.4%,84.4%,90.7%,117%,66.6%,88.4%,72.1%,82.4%,92.1%,,88.4%,57.5%,79.2%,81.6%,73.7%,48.7%,9% (active),,44.8%
O=[N+]([O-])c1ccc(Nc2nc(NCCN3CCOCC3)ncc2[N+](=O)[O-])cc1,84.9%,91.8%,76.4%,83.9%,88.6%,96%,84.2%,96.8%,98%,,90.2%,63.9%,76.5%,80.9%,56.7%,79.1%,103%,93.7%,98.1%
O=C(N/N=C/c1ccccc1O)c1ccccc1Nc1ccnc(C(F)(F)F)c1,24.6%,41.3%,20.7%,21.8%,18.8%,-64.5% (active),-19.1% (active),7.93% (active),28.3%,3.03% (active),26.8%,7.98% (active),34.3%,5.8% (active),-15.9% (active),-5.76% (active),5.72% (active),,
Cc1cc(Nc2ccc(C)c(Cl)c2)n2nc(C(F)(F)F)nc2n1,66.9%,25.5%,-30.7% (active),37.4%,-18.3% (active),75.4%,66.9%,12.2%,82.8%,,22.1%,,-32.3% (active),-2.48% (active),-35.5% (active),91.9%,74.1%,60.8%,62%
COc1ccc(C2CC(c3ccc(Cl)cc3)=NN2/C=C2\SC(=S)N(NC(=O)Cc3ccccc3Nc3c(Cl)cccc3Cl)C2=O)cc1 (stereo not given),68.7%,57.7%,58.4%,18.2%,54.1%,81.9%,63.2%,,92.1%,62.2%,48.5%,-30.2% (active),52.9%,-34.3% (active),62.8%,72%,13.5%,80.5%,38.3%
Cc1ccc(/C=C2\SC(=S)N(CC(=O)NCCCN3CCOCC3)C2=O)cc1,96.3%,109%,87.2%,94.5%,100%,97.1%,99.7%,91.7%,100%,93.7%,,83.9%,117%,90.5%,89.4%,96.1%,101%,107%,104%
Cn1ncc2c(=O)nc3c(-c4ccccc4)n[nH]n3c21,104%,103%,96.3%,99.1%,110%,110%,96.7%,115%,138%,,99.5%,97.1%,99.5%,116%,74.4%,112%,99.6%,112%,127%
COC(=O)[C@@H]1CCCN1C(=O)[C@@H]1CCCN1C(=O)[C@H](Cc1ccccc1)NC(=S)Nc1cc(C(F)(F)F)cc(C(F)(F)F)c1,76.4%,74.7%,73.8%,33.3%,7.88% (active),86.4%,85.3%,88.5%,85.3%,75.7%,,75.5%,85.1%,72.2%,72.3%,,50.1%,-21.9% (active),53.4%
